SKKanGAS inh – SKKanGAS growth inhibition | S. pyogenes SKKanGAS, kanamycin growth, BacTiter-Glo, 6 h | inhibition, % at 7.5 µM | 300,000 tested, 1.3% active | AID 1662;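 active = mean replicate score, as percent of positive control median, at least 50; inconclusive = mean below 50 but one replicate at or above 50; inactive = mean and every replicate below 50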;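 note: strain carries kanamycin resistance gene driven by streptokinase promoter and grows in 40 µg/ml kanamycin; loss of luminescence reflects streptokinase promoter inhibition or plain growth inhibition; 0% = median of DMSO wells and 100% = positive control at its reference dose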
PfHsp90 yeast 2 – reduces growth (ATP signal) of yeast expressing P. falciparum Hsp90; 310,000 tested, 0.32% active; inhibition, % at 9.4 µM; S. cerevisiae expressing PfHsp90, BacTiter-Glo ATP, 48 h; yeast lacking PDR1 and PDR3 efflux regulators; AID 504621;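 active = every replicate shows inhibition above about 80%, whatever the replicate mean, limit read from the data; inconclusive = mean inhibition reaches the set limit but some replicate falls short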;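 note: 0% = DMSO neutral controls and 100% = 20 µM radicicol positive controls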
tim10-1 inh – growth inhibitors of tim10-1 mutant yeast | 330,000 tested, 2.2% active | inhibition, % at 20 µM | S. cerevisiae tim10-1 ts strain growth, BacTiter-Glo, 24 h;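 active = inhibition of at least 40%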;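 note: mutant grown at 25 °C; 0% = DMSO wells with yeast and 100% = wells holding no yeast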
TIM10 inh – TIM10 yeast growth inhibition. S. cerevisiae TIM10 strain growth, BacTiter-Glo luminescence, 24 h. AID 463195. inhibition, % at 10 µM. 330,000 tested, 1.4% active;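 active = inhibition of 40% or more at the single tested concentration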;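 note: wild-type TIM10 isogenic control strain grown at permissive 25 °C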
tim23-1 inh – inhibits growth of tim23-1 mutant yeast; S. cerevisiae tim23-1 growth, BacTiter-Glo luminescence, 24 h; inhibition, % at 20 µM; 330,000 tested, 1.3% active; AID 463212;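 active = growth inhibition of the mutant yeast at or above 50%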;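 note: temperature-sensitive mutant grown at 25 °C; plate controls were DMSO-treated mutant yeast for no effect and medium wells lacking yeast for full effect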
V-ATPase pH – regulators of yeast V-ATPase proton transport; S. cerevisiae, pHLuorin cytosolic pH fluorescence; response, % at 10 µM; 350,000 tested, 0.37% active; AID 504577; in the data active = response mostly above about 7.3%, no sharp cut-off; inactive = mostly below about 5.4%; note: actives read high
tim10-1 conf – confirmation of tim10-1 mutant yeast growth inhibitors. shares compounds with tim10-1 inh. S. cerevisiae tim10-1 ts strain growth, BacTiter-Glo, 24 h. inhibition, % at 20 µM. 7,400 tested, 56% active. AID 463213;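 active = inhibition of yeast growth at or above a set limit in either of two repeat tests at 20 µM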;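 note: tim10-1 mutant grown at permissive 25 °C to find synthetic lethal compounds; 0% = DMSO yeast wells and 100% = medium wells without yeast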
tim10 confirm – confirmation of TIM10 yeast growth inhibitors. S. cerevisiae tim10 strain growth, BacTiter-Glo luminescence, 24 h. inhibition, % at 10 µM. 4,600 tested, 63% active. shares compounds with TIM10 inh. AID 463215;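 active = inhibition of yeast growth at or above a set limit in either of two replicates at 10 µM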;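 note: this counterscreen used the strain with wild-type TIM10; 0% = yeast with DMSO and 100% = medium wells lacking yeast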
* marks the source's active call; other numbers are inactive results; ? = inconclusive; · = no result given. The list is not random: actives were taken first. Their share in the collection is about 4.6%.

SMILES	SKKanGAS inh	PfHsp90 yeast 2	tim10-1 inh	TIM10 inh	tim23-1 inh	V-ATPase pH	tim10-1 conf	tim10 confirm
COc1ccc(O)c(-c2cc(-c3ccccc3[N+](=O)[O-])[nH]n2)c1	-3	-12	21	35	36	0	·	·
O=C(Nc1ccccc1F)c1ccc([N+](=O)[O-])s1	14	-64	45*	56*	-51	1	59*	64*
Cc1nn(C)c(C)c1NC(=O)Nc1ccc(Cl)c(Cl)c1	10	7	60*	40*	37	2	58*	25
CC(=O)c1sc2nc(-c3cccs3)ccc2c1N	-16	-24	35	16	25	7	·	·
CCCCCc1cc(=O)oc2c(C(CCN(CC)CC)c3ccc(N(C)C)cc3)c(OC)cc(OC)c12 (stereo not drawn)	7	-8	6	15	13	-2	·	·
Cc1cccc(C(=O)Nc2cc(S(=O)(=O)N3CCOCC3)ccc2N2CCCCC2)c1	·	-3	28	18	28	0	·	·
C=CC[C@@H](CC(=O)N(CCO)Cc1ccccc1)C(=O)N[C@H](COC(=O)[C@H](CC=C)CC(=O)OC(C)(C)C)Cc1c[nH]c2ccccc12	·	-18	8	5	19	-2	·	·
Cc1ccc(C(=O)COC(=O)C2CC(=O)N(c3nc(-c4ccccc4)cs3)C2)cc1 (stereo not drawn)	11	-14	40*	31	11	0	29	·
CC(=O)Oc1ccc(/C=C2\N=C(C3CCCCC3)OC2=O)cc1	-3	-21	46*	56*	44	3	46*	41*
COc1ccc(OC)c2c1C(=O)C(Cl)=C(Cl)C2=O	34	110*	91*	96*	24	5	94*	99*
CC1CCCCN1C(=O)c1ccc(NC(=O)c2ccccc2Cl)cc1 (stereo not drawn)	4	15	20	20	20	-1	·	·
Cc1ccc(NC(=O)c2cc(S(=O)(=O)N(C)C)ccc2N2CCCC2)cc1F	-7	-9	15	9	23	-1	·	·
CCCc1cc(-c2nc(-c3ccc(Cl)cc3)cs2)ccn1	-9	-4	47*	51*	30	0	45*	43*
COc1cccc(C(=O)NC(=S)Nc2ccc3c4c(cccc24)CC3)c1	21	-19	19	33	26	6	·	·
Oc1cccc(/C=N/N(Cc2ccccc2)c2ccccc2)c1	?	·	53*	48*	36	2	26	41*
CC(C)CCOC(=O)C[N+](C)(C)CCOC1CC2CCC1(C)C2(C)C (stereo not drawn)	2	1	-2	-5	8	4	·	·
OCCC1CN(Cc2cccc(-n3cccn3)c2)CCN1Cc1ccccc1 (stereo not drawn)	4	6	-5	-4	1	3	·	·
Cn1c(-c2ccc(F)cc2)cnc1NCc1cccc([N+](=O)[O-])c1	-2	-3	-5	-1	-5	6	·	·
O=C(COc1cccc(C(F)(F)F)c1)Nc1ccc(S(=O)(=O)N2CCCC2)cc1	·	-12	50*	68*	40	5	53*	51*
O=C(Cc1ccc([N+](=O)[O-])cc1)N1CCCCCC1	-2	10	1	-3	10	1	·	·
CC12CCC(C(=O)Nc3nc4ccc(Br)cc4s3)(OC1=O)C2(C)C (stereo not drawn)	6	-2	51*	48*	28	4	42*	32*
N/C(=N\OC(=O)CCCc1ccccc1)c1ccc([N+](=O)[O-])cc1	-10	-12	46*	24	32	3	52*	·
Nn1cnnc1N/N=C/c1cccc(Cl)c1Cl	16	11	51*	52*	38	1	50*	60*
COc1ccc2nc3oc(C(=O)NC4CCN(Cc5ccccc5)CC4)cc3cc2c1	·	6	52*	74*	34	3	50*	44*
N/C(=N\OC(=O)c1ccc2c(c1)OCO2)c1cccc([N+](=O)[O-])c1	2	-19	48*	44*	23	-2	33*	26
SMILES	SKKanGAS inh	PfHsp90 yeast 2	tim10-1 inh	TIM10 inh	tim23-1 inh	V-ATPase pH	tim10-1 conf	tim10 confirm
Cc1cn(CC(=O)NCC(C)c2ccccc2)c(=O)[nH]c1=O (stereo not drawn)	·	40	·	·	·	4	·	·
N#CC(C#N)=C(Nc1ccc(F)cc1)SCc1cccc(Br)c1	25	-13	·	·	·	2	·	·
Cc1ccc(-c2csc3nc[nH]c(=S)c23)cc1	34	-28	24	7	50	3	·	·
Cc1coc2c1C(=O)C(=O)c1c-2ccc2c1CCCC2(C)C	42	-76	48*	44*	47	2	38*	37*
O=C(NN1C(=O)/C(=C/c2cccnc2)SC1=S)C(c1ccccc1)c1ccccc1	-2	·	49*	42*	41	-2	41*	21
COc1cccc(C(=O)Nc2cc(C(F)(F)F)ccc2Cl)c1	-7	-13	31	27	30	-3	·	·
O=C(COc1ccccc1F)Nc1ccc(S(=O)(=O)N2CCCC2)cc1	·	-15	50*	44*	29	-1	30	33*
CCn1c(SCC(=O)NCc2ccccc2)nc2c(c1=O)SC(C)C2 (stereo not drawn)	3	-11	14	-24	6	-3	·	·
O=C(c1csc2c1CCCC2)N1CCN(c2ncccn2)CC1	4	9	22	21	16	7	·	·
O=C(C[C@H]1C[C@@H]2c3cc(NC(=O)c4cccnc4)ccc3O[C@@H]2[C@H](CO)O1)NCc1ccncc1	·	·	·	·	·	-1	·	·
Cn1c(CNC(=O)c2ccco2)nnc1SCCOc1ccccc1	3	25	9	-2	-11	-2	·	·
CC(=O)c1ccc(-c2ccccc2[C@H]2[C@H]3C=CC[C@@H](C)[C@@H]3C(=O)N2Cc2ccccc2)cc1	24	·	45*	43*	38	·	30*	28
COc1cccc(-c2nn3c(-c4ccco4)nnc3s2)c1	4	-23	52*	47*	50	-2	55*	19
COc1nnc(-c2ccc(N3CCCCC3)c(N)c2)c2ccccc12	8	3	44*	49*	49	-2	36*	40*
COCCN(C(=O)c1ccc(OC2CCN(S(=O)(=O)N(C)C)CC2)cc1)C(C)C	9	5	-1	2	-1	4	·	·
COc1cccc(/C=N/Nc2ncnc(Cl)c2N)c1O	36	18	33	-1	44	5	·	·
COC(=O)CN1C(=O)N/C(=C/c2ccc(C)o2)C1=O	8	10	-5	-21	8	0	·	·
CCCSc1nc(C)c2cc(C)cc(C)c2n1	2	-14	8	-7	17	2	·	·
COc1cccc(-c2nn(C)c3sc(C(=O)N4CCN(c5ccccn5)CC4)cc23)c1	15	-106	43*	41*	30	2	32*	-16

Screening results: PubChem BioAssay, several laboratories
